Giardia FBPA inh-1 – qHTS Assay for Inhibitors of Fructose-1,6-bisphosphate Aldolase from Giardia Lamblia. AID 2451, 2010. Potency, µM (doses to about 59.6 µM), without a hit: at the top dose activity, negative = inhibition, hits mostly inhibitors. 0.71% of 290,000 active. A8B2U2. purified Giardia FBPA; note: % is set by controls: 0 for no effect and ±100 for the full control effect; nearly all actives have a fitted effect of over 55% in size
Target sequence (A8B2U2 whole entry, looked up): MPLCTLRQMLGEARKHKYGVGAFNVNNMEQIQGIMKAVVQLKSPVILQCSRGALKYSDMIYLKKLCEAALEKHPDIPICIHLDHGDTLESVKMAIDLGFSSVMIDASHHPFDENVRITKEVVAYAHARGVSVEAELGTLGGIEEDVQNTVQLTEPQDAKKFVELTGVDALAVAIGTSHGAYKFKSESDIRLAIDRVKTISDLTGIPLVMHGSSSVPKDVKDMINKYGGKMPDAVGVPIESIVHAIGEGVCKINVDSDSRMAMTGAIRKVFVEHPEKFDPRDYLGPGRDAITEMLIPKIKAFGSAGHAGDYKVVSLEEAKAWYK
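40 nM FBPA preincubated 10 min at RT with compound (up to 57.5 uM final), then substrate plus GAPDH/TPI/NAD/arsenate coupling and diaphorase/resazurin added. Fluorescence read after 20 min at RT, 525/598 nm.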
TbPYK inhibitor – qHTS of Trypanosoma Brucei Inhibitors; Potency, µM (top dose mostly 76.8 µM), without a hit: top-dose activity, negative = inhibition, usual class: inhibitors; pyruvate kinase (Trypanosoma brucei), Q57TT1; TbPYK enzyme, Kinase-Glo Plus ATP luminescence, 45 min; 0.12% of 410,000 active; note: % is set by controls: 0 for no effect and ±100 for the full control effect; nearly all actives have a fitted effect of over 50% in size
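Quantitative HTS: titrated library compounds versus trypanosomal pyruvate kinase in TEA buffer (pH 7.2) containing KCl, MgCl2, BSA and Tween-20. Reactions were initiated with ADP, 130 uM final. Kinase-Glo Plus luminescence was read after 45 min at RT.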
RE007 growth inh – qHTS Assay for Inhibitors of the HIV-1 protein Vpr | 0.21% of 360,000 active | Potency, µM (highest dose often 92.2 µM), for the others: at the top dose activity change, negative = less growth, most hits filed as inhibitors | S. pombe RE007 Vpr strain, BacTiter-Glo ATP luminescence, 24 h; active = well fitted falling curve with a large enough effect; inconclusive = small, poorly fitted or top-dose-only effect; inactive = no such curve, though single readings can be large or run the other way; note: % is set by controls: 0 for no effect and ±100 for the full control effect; nearly all actives have a fitted effect of over 50% in size
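Fission yeast strain RE007, carrying one chromosomally integrated HIV-1 vpr copy, was seeded at OD 0.01 in PMG+AL medium with 23 nL pinned compound. After 24 h at 30 °C and 99% humidity, viability was read by BacTiter-Glo luminescence.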
LmPK inh – qHTS Assay for Inhibitors of Leishmania Mexicana Pyruvate Kinase (LmPK). Q27686. purified LmPK, Kinase-Glo ATP luminescence, 1 h. Potency, µM (highest dose often 57.5 µM), without a hit: at the highest dose activity change, negative = inhibition, actives largely listed as inhibitors. 0.37% of 290,000 active. AID 1721, 2009; note: % is set by controls: 0 for no effect and ±100 for the full control effect
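Purified LmPK (0.1 nM) converted ADP (0.1 mM) to ATP with PEP (0.5 mM) in imidazole buffer pH 7.2 with KCl and MgCl2, 1 h at room temperature. ATP was read by Kinase-Glo luminescence; data normalized to uninhibited and no-enzyme controls.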
SARS PLP yeast – qHTS of Yeast-based Assay for SARS-CoV PLP | S. cerevisiae expressing SARS-CoV PLpro, growth rescue | Potency, µM (titrated, usually from 32.9 µM), without a hit: at the top dose activity, positive = growth rescue, hits mostly activators | 0.19% of 330,000 active | AID 485353, 2010; calls by dose curve; note: 0% is about no effect; nearly all actives have a fitted effect of over 55% in size
Giardia growth – qHTS Assay for Inhibitors of Fructose-1,6-bisphosphate Aldolase from Giardia Lamblia: Giardia lamblia growth inhibition; shares compounds with Giardia FBPA inh-1; Giardia lamblia trophozoite growth inhibition; Potency, µM (series often up to 57.5 µM), for the others: at the highest dose activity change, negative = inhibition, most hits filed as inhibitors; 5% of 1,500 active; AID 2785, 2010;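 note: trophozoites exposed to compound for 48 h at 37 °C; % is set by controls: 0 for no effect and ±100 for the full control effect; nearly all actives have a fitted effect of over 70% in size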
Mammalian tox – qHTS Assay for Inhibitors of Fructose-1,6-bisphosphate Aldolase from Giardia Lamblia: Mammalian cellular toxicity; mammalian cell viability counter-screen, qHTS; Potency, µM (titrated, usually from 57.5 µM), without a hit: top-dose viability change, negative = toxicity, actives largely listed as inhibitors; 4% of 1,500 active; shares compounds with Giardia FBPA inh-1;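 note: Chinese hamster ovary cells used as mammalian cytotoxicity surrogate; viability measured as cellular ATP by luminescence; compound exposure lasted 48 h before reading; % is set by controls: 0 for no effect and ±100 for the full control effect; nearly all actives have a fitted effect of over 60% in size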
Giardia FBPA inh-2 – qHTS Assay for Inhibitors of Fructose-1,6-bisphosphate Aldolase from Giardia Lamblia: Primary screen confirmation | shares compounds with Giardia FBPA inh-1 | purified Giardia aldolase enzyme activity, qHTS | Potency, µM (series often up to 57.5 µM), for the others: at the top dose activity change, negative = inhibition, hits mostly inhibitors | 5% of 1,500 active | AID 2787, 2010; note: % is set by controls: 0 for no effect and ±100 for the full control effect; nearly all actives have a fitted effect of over 45% in size
Rabbit FBPA inh – qHTS Assay for Inhibitors of Fructose-1,6-bisphosphate Aldolase from Giardia Lamblia: Rabbit FBPA Selectivity; shares compounds with Giardia FBPA inh-1; Rabbit muscle FBPA enzyme inhibition, selectivity counter-screen; 4% of 1,500 active; Potency, µM (top dose mostly 57.5 µM), inactives show at the top dose activity, negative = inhibition, hits mostly inhibitors; note: % is set by controls: 0 for no effect and ±100 for the full control effect; nearly all actives have a fitted effect of over 60% in size
Target sequence (P00883 whole entry, looked up): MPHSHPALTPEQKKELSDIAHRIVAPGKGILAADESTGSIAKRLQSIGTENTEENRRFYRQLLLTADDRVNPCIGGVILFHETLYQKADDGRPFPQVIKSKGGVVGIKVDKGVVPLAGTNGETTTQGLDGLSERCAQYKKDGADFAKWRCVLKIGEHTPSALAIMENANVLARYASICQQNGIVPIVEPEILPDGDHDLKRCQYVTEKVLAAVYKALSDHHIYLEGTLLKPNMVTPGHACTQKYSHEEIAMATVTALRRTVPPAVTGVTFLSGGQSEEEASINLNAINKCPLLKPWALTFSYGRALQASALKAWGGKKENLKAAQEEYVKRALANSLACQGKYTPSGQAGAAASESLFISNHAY
GAPDH counter – qHTS Assay for Inhibitors of Fructose-1,6-bisphosphate Aldolase from Giardia Lamblia: Coupling assay counterscreen confirmation. AID 2795, 2010. GAPDH coupling enzyme counterscreen, biochemical, qHTS. Potency, µM (series often up to 57.5 µM), for inactives: top-dose activity change, negative = inhibition, usual class: inhibitors. 6% of 1,500 active. shares compounds with Giardia FBPA inh-1; note: % is set by controls: 0 for no effect and ±100 for the full control effect; nearly all actives have a fitted effect of over 55% in size
* = called active by the depositor; ? = inconclusive; · = not tested or not shown; [ ] = remark or other dose. Most compounds without a hit are left out; they make up all but 1.1% or so of the library. Unless noted, calls come from the whole dose curve; as a rule, active = well fitted curve in the direction sought with a large enough effect; inconclusive = small, poorly fitted or top-dose-only effect, or another doubt; inactive = no such curve, though single readings can be large; an effect the other way counts as inactive or inconclusive. Potency is the fitted concentration of half-maximal effect.

SMILES	Giardia FBPA inh-1	TbPYK inhibitor	RE007 growth inh	LmPK inh	SARS PLP yeast	Giardia growth	Mammalian tox	Giardia FBPA inh-2	Rabbit FBPA inh	GAPDH counter
Cc1cc(C)nc(N/N=C/C2=C(O)CC(c3ccc(F)cc3)CC2=O)n1 (stereo unspecified)	-21%	-5%	1%	5%	3%	4%[38.3 µM]	?	9%	7%	1%
Cc1cc(C)nc(N/N=C/c2sccc2C)n1	-17%	-20%	-4%	?	-2%	·	·	·	·	·
CCn1ncc(NC(=S)Nc2ccc3c(c2)OCO3)c1C(N)=O	18µM*	-7%	-8%	2%	0%	-20%[10.4 µM]	-12%	-23%	-10%	-9%
CC(=O)Oc1ccc(/C=N/NC2=NS(=O)(=O)c3ccccc32)cc1	7.9µM*	-3%	-7%	-2%	3%	-26%	1%	10%	1%	12%
CC1(C)OC2C(CO)OC(n3cnc4c(=S)nc[nH]c43)C2O1 (stereo unspecified)	4.5µM*	-21%	12%	7%	1%	-25%[38.3 µM]	?	-4%	-2%	1%
COc1cc2ccccc2cc1C(=O)N1CCN(c2nc3c(C)cc(C)cc3s2)CC1	·	4%	·	·	·	·	·	·	·	·
Cc1ccc(-c2cc(N)n(-c3ccccc3)n2)cc1	0%	0%	?	-26%	-6%	·	·	·	·	·
O=c1[nH]c(=S)c2ncn(-c3ccccc3)c2[nH]1	10µM*	-7%	-9%	-1%	0%	10%	7%	3%	3%	7%
OCC1OC(n2cnc3c(=S)nc[nH]c32)C(O)C1O (stereo unspecified)	4.5µM*	?	·	·	·	?	6.3µM*	2%	2%	-6%
COc1ccc(-n2c(C)cc(/C=N/Nc3nnc(C)n3N)c2C)cc1	6.3µM*	0%	-2%	0%	-35%	9%[10.4 µM]	10%	20µM*	?	?
CCOC(=O)c1ccc(COC(=O)c2ccc3c(c2)-c2ccccc2C3=O)cc1	-2%	3%	10%	8%	?	·	·	·	·	·
COc1ccc(-c2cc(C(F)(F)F)nc(-n3nc(C(F)(F)F)cc3C)n2)cc1	·	-5%	·	·	·	·	·	·	·	·
CCc1cc2c(cc3c(=O)n(CCCC(=O)NCc4cccc(Cl)c4)ncn32)s1	·	5%	·	·	·	·	·	·	·	·
COc1ccc(/C=N/NC2=NS(=O)(=O)c3ccccc32)cc1OC(C)=O	3.5µM*	16%	3%	2%	-3%	12%[38.3 µM]	-4%	?	7%	3%
COc1ccc(S(=O)(=O)N2CCC(N3CCN(Cc4ccccc4)CC3)CC2)cc1	13µM*	13%	-24%	-4%	-3%	63%	-2%	5%	2%	16%
CCCCC(=O)Nc1ccc2nc(SCC(=O)N3CCCC3)sc2c1	·	-21%	·	·	·	·	·	·	·	·
CCOc1ccc(NC(=O)CN2C(=O)CC(C)Sc3ccccc32)cc1 (stereo unspecified)	·	3%	·	·	·	·	·	·	·	·
CC(C)C(=O)Nc1sc2c(c1C(N)=O)CCN(Cc1ccccc1)C2	28µM*	2%	4%	2%	-7%	3%[10.4 µM]	-11%	1%	3%	-18%
O=c1[nH]c(=S)[nH]c2sccc12	7.1µM*	-21%	20%	6%	3%	-6%[38.3 µM]	-6%	-12%	-15%	-9%
COc1ccc(CNc2ccncc2)c(OC)c1OC	·	1%	-19%	·	·	·	·	·	·	·
C=CCn1c(SCC(=O)c2ccc(O)c(O)c2)nnc1-c1ccccc1OC	3.2µM*	2%	-9%	4%	-6%	?	?	-19%	-18%	8%
COc1ccc(/C=N/NC2=NS(=O)(=O)c3ccccc32)cc1	4.5µM*	-3%	6%	-3%	2%	-7%[10.4 µM]	5%	9%	16%	6%
COC(=O)c1cnc(NNS(=O)(=O)c2ccc(Cl)cc2)nc1C(F)(F)F	16µM*	-17%	2%	2%	-1%	-3%	-7%	-6%	2%	4%
CNC(=S)N/N=C/c1ccc(-c2cccc(C(=O)O)c2)o1	?	-20%	?	?	-5%	·	·	·	·	·
COc1cc(OC)c(NC2=CC(=O)C(=O)c3ccccc32)cc1Cl	?	-2%	-14%	-1%	-1%	22µM*	21µM*	12µM*	13µM*	15µM*
CCN(C(=O)CCn1cnc2onc(-c3ccc(F)cc3)c2c1=O)c1ccc(OC)cc1	·	0%	·	·	·	·	·	·	·	·
CCCCc1c(C)c(C#N)c2[nH]c3ccccc3n2c1=O	?	-2%	4%	-2%	-27%	·	·	·	·	·
